In PubChem BioAssay AID463173 (ICCB-Longwood Screening Facility, Harvard Medical School, 2010):
Out of some 52,000 compounds screened, about 4,300 (8.3%) were called active. This is one part of a sample in which actives are shown more often than they occur. A number with no mark means an inactive call. Rule as the data show it: active = survival mostly below about 52% (no sharp cut-off); inactive = mostly above about 56%.

system: DeltatarO mutant; test: growth inhibition of S. aureus wild type versus tarO mutant, primary screen, teichoic acid synthesis inhibitors, RN4220, OD600 (AID 463173); conditions: OD600, 18 h, hits give low values, screened at 18.75 µg/mL (by protocol)

SMILES | survival
CCC(=O)Nc1ccccc1-c1nc2ccccc2n(C(CC)C(=O)Nc2cccc(Cl)c2)c1=O (configuration not stated) | 24% (active)
O=C(Nc1ccc(F)cc1F)N1CCc2c(sc3c2CCCC3)C1c1ccc(F)cc1 (configuration not stated) | 93%
O=C(O)c1cc2ccccc2[nH]c1=O | 107%
O=C(CSc1n[nH]c(-c2ccccc2Cl)n1)NCCc1ccccc1 | 87%
CSc1cccc(-c2nnc(NC(=O)c3ccc4c(c3)OCCO4)o2)c1 | 72%
Cc1ccc(Cl)cc1NC(=O)c1ccc2nc(CCc3ccccc3)oc2c1 | 69%
Cc1cc(C)cc(S(=O)(=O)Nc2cccc(-c3ccc(N4CCOCC4)nn3)c2)c1 | 86%
COCCCn1c(=O)c2sccc2n2c(CCCC(=O)NCc3ccc(F)cc3)nnc12 | 92%
Cc1ccccc1N1CCN(S(=O)(=O)c2nnc(NC(=O)c3ccc(C(C)C)cc3)s2)CC1 | 38% (active)
Cc1cc(-c2ccc(C)c(S(=O)(=O)NCCc3ccccc3)c2)on1 | 80%
COc1ccc(Nc2cc(C(=O)NCCCN3CCN(c4ccccc4F)CC3)c3ccccc3n2)c(OC)c1 | 48% (active)
CCOC(=O)c1cc2c(=O)n3ccccc3nc2n(C(C)C)c1=NC(=O)c1cc2ccccc2o1 | 25% (active)
CCOC(=O)C1CCN(c2nc(-c3ccc(Br)cc3)nc3ccccc23)CC1 | 83%
O=C(Oc1ccc(Cl)cc1)c1cc(-c2ccc3c(c2)OCCO3)on1 | 116%
Cc1cc(C)c2c(CC(=O)N(Cc3ccc(Cl)cc3)Cc3ccco3)coc2c1 | 57%
FC(F)(F)c1cc(-c2ccccc2)nc2cc(-c3ccc(Br)cc3)nn12 | 42% (active)
Cc1cccc(C)c1NS(=O)(=O)c1ccc2c(c1)[C@H]1C=CC[C@H]1[C@@H](c1ccc(Cl)cc1)N2 | 53%
CCCCn1c(C2CC(=O)N(c3ccc(OCC)cc3)C2)nc2ccccc21 (configuration not stated) | 63%
COCCCNc1nc2cc(OC)c(OC)cc2c2nc(-c3ccccc3)nn12 | 47% (active)
Cc1ccc(NS(=O)(=O)c2ccc3[nH]c4c(c3c2)CCCCCC4)cc1 | 84%
Cc1cccc(OCC(=O)Nc2cccc(-c3nc4ccccc4s3)c2)c1 | 7% (active)
COCCN(C(=O)c1ccccc1)c1nnc(-c2ccncc2)s1 | 94%

SMILES | survival
CCOc1ccc(NS(=O)(=O)c2ccc3[nH]cc(C(=O)NC4CCCC4)c(=O)c3c2)cc1 | 39% (active)
Cc1ccc2scc(N3CCc4ccccc4C3)c(=O)c2c1 | 73%
CCOc1cccc2cc(-c3nc4ccc(C(=O)O)cc4[nH]3)c(=O)oc12 | 69%
CC1CCC(NC(=O)c2ccc3c(c2)N(Cc2ccccc2F)C(=O)c2ccccc2S3(=O)=O)CC1 (configuration not stated) | 74%
Cc1ccc(C)c(Nc2cc(C(=O)NC3CCCC3)c3ccccc3n2)c1 | 87%
Cc1cccc(-c2nc(C)c(CCNC(=O)C(=O)Nc3ccccc3C#N)s2)c1 | 85%
Cc1c(C(=O)N(C)C)sc2c1c(=O)n(-c1ccccc1C(F)(F)F)c(=O)n2Cc1cccc(F)c1 | 78%
Cc1ccc2c(c1)sc1nc(=O)n(-c3ccc(Cl)c(Cl)c3)c(=O)n12 | -6% (active)
CC(=O)C1=C(OC(=O)C(C)C)c2ccccc2S(=O)(=O)N1Cc1ccccc1 | 104%
COc1ccc(-c2cc(C(=O)Oc3cccc(C)c3)c3ccccc3n2)cc1 | -2% (active)
CCOc1ccc2nc(NC(=O)c3cc(=O)c4cc(C)cc(C)c4o3)sc2c1 | 85%
Cc1ccc2c(c1)N(C(=O)NCc1ccccc1)CCO2 | 79%
Cc1ccc(NC(=O)CSc2nc3c([nH]c4ccccc43)c(=O)n2-c2ccccc2)c(C)c1 | 96%
COCCCNC(=O)c1sc2nc3n(c(=O)c2c1C)CCC3 | 91%
CCOc1ccc2oc(=O)cc(CN3CCN(c4ccccc4)CC3)c2c1 | 83%
COc1ccc(C(=O)Nc2ccc3nc4n(c(=O)c3c2)CCCCC4)cc1OC | 91%
Cc1ccc(C(c2cccc(Br)c2)c2c(C)[nH]c3ccccc23)s1 (configuration not stated) | 65%
CCOc1ccc(NC(=O)c2cc(S(=O)(=O)NC3CCCC3)ccc2F)cc1 | 86%
Cc1ccc(-n2nc(C(=O)N3CCN(c4ccccc4F)CC3)c(=O)n(C)c2=O)cc1 | 93%
Cc1cccc(NC(=O)c2oc3ccccc3c2NC(=O)c2cc(=O)c3ccc(C)cc3o2)c1 | 28% (active)
CN(c1ccccc1)S(=O)(=O)c1nnc(NC(=O)C2CCCCC2)s1 | 65%
CCOc1ccc(C(=O)Nc2ccc3nc(N(CC)CC)cc(C)c3c2)cc1 | 70%

SMILES | survival
CSc1ccc(CCNC(=O)CCCn2nc(C)c3sc4ccccc4c3c2=O)cc1 | 76%
Cc1ccc(Cn2cc3c(n2)-c2c(oc(C(=O)Nc4ccc(F)cc4F)c2C)CC3)cc1 | 85%
CN1CCN(C(CNC(=O)C(=O)Nc2ccc(Cl)cc2)c2cccnc2)CC1 (configuration not stated) | 86%
COc1ccc(C2NC(=O)NC(C)=C2C(=O)Nc2ccccc2)cc1OC (configuration not stated) | 116%
CCOC(=O)C1=C(C)N=C2SCCC(=O)N2C1c1ccc(OCc2ccccc2)c(OC)c1 (configuration not stated) | 133%
CCCC(c1nnnn1Cc1ccccc1)N1CCN(c2ccccc2)CC1 (configuration not stated) | 42% (active)
CCc1ccccc1NC(=O)CC1Sc2ccc(C(F)(F)F)cc2NC1=O (configuration not stated) | 82%
O=C(Nc1ccccc1C(F)(F)F)c1ccncc1 | 91%
COc1ccc(-n2nnc(-c3nsc(NC(=O)c4ccc(C)c(C)c4)n3)c2C)cc1Cl | 126%
COc1ccc(-n2cc(-c3ccc4c(c3)OCO4)n(CC(=O)Nc3cc(Cl)ccc3C)c2=O)cc1 | 73%
O=C(CNS(=O)(=O)c1ccc(Br)s1)N1CCN(c2ccccc2F)CC1 | 36% (active)
COc1ccc(-n2nc(C(=O)Nc3ccc(Br)cc3C)c3c4ccccc4n(C)c3c2=O)cc1 | 97%
CCc1ccc(NC(=O)Cn2ccn(-c3ccc(C)c(C)c3)c(=O)c2=O)cc1 | 104%
CN(C)c1ccc(NC(=O)CN2C(=O)c3ccccc3Sc3ccc(C(=O)N4CCCC4)cc32)cc1 | -2% (active)
Cn1cccc1C(C(=O)NC1CCCCC1)N(C(=O)Cn1nnc2ccccc21)c1cnc2ccccc2c1 (configuration not stated) | 112%
Clc1ccccc1-c1nnc(SCc2nc(-c3ccccc3)no2)n1-c1ccccc1 | 52%
CCOC(=O)c1c(C)oc2nc(C)nc(NCc3cccc(OC)c3)c12 | 72%
CN(Cc1ccccc1)C(C(=O)NC1CCCCC1)c1ccc(Cl)cc1 (configuration not stated) | 37% (active)
CC(=O)NCC(c1ccc2c(c1)OCO2)N1CCN(c2ccccc2)CC1 (configuration not stated) | 80%
CCc1ccc(NC(=O)Cn2c(=O)n(CCCCC(=O)NCCc3ccccc3)c(=O)c3ccccc32)cc1 | 84%
CCOc1ccc(NC(=O)c2cnn3c2NC(c2ccccc2)=CC3c2cccc(OC)c2OC)cc1 (configuration not stated) | 62%
Cc1ccccc1-c1nc(SCC(=O)NCc2ccco2)c2c(=O)n(C)c(=O)n(C)c2n1 | 71%

SMILES | survival
COc1ccccc1-c1cc(C(=O)Nc2ccccc2C(F)(F)F)no1 | 71%
COc1ccc(NC(=O)c2[nH]nc3c2CSc2ccccc2-3)c(OC)c1 | 49%
Fc1ccccc1N1CCN(c2nnc(C(F)(F)F)c3nnn(Cc4ccccc4)c23)CC1 | 78%
COC(=O)c1cc2sc(C)cc2n1Cc1cccc(OC)c1 | 1% (active)
Cc1ccc(-n2c(=O)c3c(C)c(C)sc3n(Cc3ccc(F)cc3Cl)c2=O)cc1C | 38% (active)
CON(C)c1nc(OCCNC(=O)OCc2ccc(Cl)cc2Cl)nc(N(C)C)n1 | 76%
CCOC(=O)c1c(C)oc2nc(C)nc(Nc3cc(C)cc(C)c3)c12 | 89%
COc1ccccc1OCc1nnc(SCC(=O)N(C)C)o1 | 52%
CC1CCc2c(sc3nnn(CC(=O)Nc4cccc(C(F)(F)F)c4)c(=O)c23)C1 (configuration not stated) | 70%
COC(=O)c1cc2occc2n1CC(=O)Nc1cccc(SC)c1 | 102%
O=C(O)CCCNc1ncnc2ccccc12 | 92%
O=c1[nH]cnc2scc(-c3ccsc3)c12 | 104%
CCc1ccccc1N(CC(=O)N1CCc2ccccc2C1)S(C)(=O)=O | 96%
CCOc1ccc(NC(=O)CSc2nnc3scc(-c4ccc(Cl)cc4)n23)cc1 | 48%
Cc1ccc(S(=O)(=O)NCC(c2ccc(N(C)C)cc2)N2CCc3ccccc32)cc1C (configuration not stated) | 131%
CCC(=O)Nc1ccc(-c2nc3ccc(NC(=O)CC)cc3[nH]2)cc1 | 66%
O=C(NC1CCCC1)c1ccc(CSc2nc3ccncc3n2Cc2cccc(F)c2)cc1 | 60%
CC(C)OCCCn1c(SCC(N)=O)nc2c(sc3ccccc32)c1=O | 92%
Cc1nc(NC2CCN(Cc3nnnn3Cc3ccc4c(c3)OCO4)CC2)[nH]c(=O)c1C | 94%
Cc1ccc(-c2nc(CS(=O)(=O)CC(=O)N3CCN(c4cccc(C)c4C)CC3)c(C)o2)cc1 | 116%
CC1CCCCN1CCCNC(=O)c1cc(Sc2ccc(Cl)cc2)nc2ccccc12 (configuration not stated) | 94%
